Compound activity (PubChem BioAssay)
Mito fusion yeast: qHTS Assay for Small Molecule Inhibitors of Mitochondrial Division or Activators of Mitochondrial Fusion; S. cerevisiae fusion-defective mutant growth rescue, CellTiterGlo 48 h; Potency, µM (titrated, usually from 46.1 µM), usual class: activators; hit rate 0.23% among 320,000; AID 485298, 2010; further: nearly all actives have a fitted effect of over 45% in size
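Yeast fusion mutant, YPEG (non-fermentable carbon), compound, 48 h at 37C non-permissive; CellTiterGlo added, 10 min RT, luminescence read. Rescued growth = division inhibition.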
FUS yeast rescue: qHTS for Suppressors of FUS Proteinopathy: Primary screen using FUS-linked yeast assay; S. cerevisiae FUS-expressing, growth rescue, OD600, 24 h; Potency, µM (top dose mostly 76.6 µM), hits mostly activators; hit rate 0.24% among 390,000; further: nearly all actives have a fitted effect of over 55% in size
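Restored growth of FUS-toxic S. cerevisiae, read as 600 nm absorbance after 24 h at 30C in galactose medium (starting OD 0.005). Controls CP55940 and DMSO.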
aSyn yeast inh: qHTS of alpha-syn Inhibitors. Yeast expressing alpha-synuclein, growth rescue, BacTiter-Glo, 24 h. hit rate 0.14% among 370,000. Potency, µM (titrated, usually from 46.1 µM), hits mostly activators. AID 652106, 2013; further: nearly all actives have a fitted effect of over 65% in size
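Rescue of yeast growth: cells expressing toxic alpha-synuclein, induced in galactose at OD600 0.02, incubated with compound 24 h at 30 C. ATP luminescence quantified growth; inhibitors of toxicity appear as activators.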
Abeta rescue: qHTS for compounds that reverse cellular toxicity of Amyloid beta (A-beta) peptide in yeast: Primary Screen; yeast expressing A-beta42, growth rescue, OD600, 48 h; response scale: 0% DMSO, 100% iron-clioquinol control; Potency, µM (series often up to 46.1 µM), most hits filed as activators; hit rate 0.063% among 410,000; AID 1347071, 2019; further: nearly all actives have a fitted effect of over 55% in size
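Growth rescue measured by 600 nm absorbance after 48 h yeast culture at 30 C with compound. Values normalized between DMSO and an equimolar ferric chloride plus clioquinol control.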
TDP-43 yeast inh: qHTS of TDP-43 Inhibitors; TDP-43 expressing yeast growth rescue, BacTiter-Glo, 24 h; Potency, µM (top dose mostly 46.1 µM), most hits filed as activators; hit rate 1.8% among 410,000; AID 652104, 2013; further: nearly all actives have a fitted effect of over 50% in size
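Readout is BacTiter-Glo luminescence of cell growth, so inhibitors register as activators. TDP-43-expressing yeast at OD600=0.02 in galactose medium, after raffinose pregrowth to mid-log, were incubated with compound for 24 hr at 30 deg C.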
Hits are given with their value; . = inactive; ? = inconclusive; / = no result shown; [ ] = dose if it differs, or a comment. Most compounds without a hit are left out; they make up all but 2.2% or so of the library. The call rests on the fitted dose curve; in most records, active means well fitted curve in the direction sought with a large enough effect; inconclusive means small, poorly fitted or top-dose-only effect, or another doubt; inactive means no such curve, though single readings can be large; an effect the other way counts as inactive or inconclusive.

SMILES	Mito fusion yeast	FUS yeast rescue	aSyn yeast inh	Abeta rescue	TDP-43 yeast inh
Cc1ccc(Cl)cc1N1CCN(C(=O)CCS(=O)(=O)c2cccc3nonc23)CC1	14µM	.	?	.	.
Cc1ccc2nc3sc(C(=O)NCCCN(C)c4ccccc4)cc3cc2c1	/	.	/	.	?
Cc1ccc(C2CC2c2n[nH]c(=S)n2-c2cccc(Cl)c2)cc1 (stereo not given)	.	.	.	.	35µM
COCCCN=C(c1ccco1)n1c(=S)nc(-c2ccco2)n(CCCOC)c1=S	.	28µM	.	.	.
COC(=O)[C@]12C[C@H](CC(=O)NCC3CCCCC3)C(=O)N(Cc3cccc4ccccc34)C1=C[C@H](C1CCCC1)O[C@@H]2C	/	31.6µM	/	/	/
COc1ccc(CN2CSC(=S)N(Cc3ccccc3)C2)cc1	.	.	.	/	?
O=C(NCCc1csc(-c2ccccc2)n1)c1c(F)cccc1Cl	.	.	.	.	13µM
COc1ccc(C(=O)N2N=C(c3cccs3)CC2c2ccccc2O)cc1 (stereo not given)	?	.	17.8µM	.	.
CC(=O)c1sc2nc(-c3cccs3)ccc2c1N	.	.	.	.	10µM
COc1cc(SC)ccc1C(=O)NCCOc1c(C)cc(C)cc1C	.	.	.	.	?
CCCCc1ccc(NC(=S)N2CCCC2)cc1	.	.	.	11.2µM	.
COC(=O)[C@]12C[C@H](CC(=O)NCCCCc3ccccc3)C(=O)N(Cc3ccc(Cl)cc3Cl)C1=C[C@H](COCc1ccccc1)O[C@@H]2C	/	.	/	/	/
CCC1CCc2sc(C(=O)O)cc2C1 (stereo not given)	.	.	.	.	14.1µM
Cc1ccc(N2CC(NC(=O)Cc3ccc(F)cc3)CC2=O)cc1 (stereo not given)	/	.	/	.	.
CC1CCc2nc(NC(=O)Cc3cccs3)sc2C1 (stereo not given)	.	.	.	.	28µM
O=C(NCCc1csc(-c2cccc(F)c2)n1)c1cccs1	/	.	/	.	16µM
NCCC1CN(C(=O)OCc2ccccc2)c2ccccc21 (stereo not given)	/	/	.	.	.
CCOc1cc(CNC(=O)CN2CCSc3ccccc32)cc(OCC)c1OCC	/	.	.	.	.
O=C(OCc1cn(Cc2ccc(F)cc2)nn1)N1CCOCC1	/	.	/	/	/
CC(C)[C@H]1Cn2nnc(-c3ccccc3)c2Cn2c3ccccc3c(=O)n21	/	.	/	/	/
CC(=O)Nc1nc(-c2ccc(Cl)cc2)ns1	/	/	.	.	13µM
COc1ccc(Nc2ncnc3scc(-c4ccc(OC)cc4)c23)cc1	.	/	.	.	22.4µM
COc1ccccc1NC(=O)CSc1ccc(-c2ccccn2)nn1	.	.	.	?	22µM
COC(=O)C1=NN(C(=O)c2cccc(Br)c2)C(O)(c2ccc(Cl)cc2)C1 (stereo not given)	.	.	18µM	.	?
O=c1c2cc(Br)ccc2nc(-c2ccccc2)n1O	.	.	.	.	.
SMILES	Mito fusion yeast	FUS yeast rescue	aSyn yeast inh	Abeta rescue	TDP-43 yeast inh
COc1cc(-n2c(=O)c3ccccc3n(Cc3cccc(Cl)c3)c2=O)cc(OC)c1OC	/	.	/	.	.
C=CCC(c1ccccc1)N(C(C)=O)c1ccco1 (stereo not given)	25.1µM	.	.	.	.
NC1CCc2ccc([N+](=O)[O-])cc21 (stereo not given)	/	/	.	/	/
COc1ccc(-c2nc(C)c(CCNC(=O)c3cccs3)s2)cc1OC	/	.	.	.	22µM
COc1ccccc1N(CC(O)COc1c(C)cc(C)cc1C)S(=O)(=O)c1ccccc1 (stereo not given)	.	/	.	.	18µM
CCn1c2ccccc2c2cc(/C=N/NC(=O)c3ccccc3)ccc21	.	?	.	.	11µM
CCC(CC)N1CCN(C(=O)c2cc(OC)c(OC)c(OC)c2)CC1	.	.	.	.	.
Cc1nc2ccccn2c1C(=O)CSc1ccccc1Cl	.	.	.	.[9.22 µM]	35µM
COc1ccc2cc(CCNS(=O)(=O)c3ccc(C)cc3)c(=O)[nH]c2c1	/	.	/	.	.
Cc1ccc(CNC(=O)C(=O)NCC(c2ccco2)S(=O)(=O)c2ccc(C)cc2)cc1 (stereo not given)	/	.	/	.	.
C=CCOC(=O)c1cn(CC)c2nc(C)ccc2c1=O	.	.	.	.	?
O=C(Nc1ccccc1Cl)OC1CC2CC1[C@H]1CCCCN1[C@H]2Cc1ccccc1 (stereo not given in full)	/	.	/	/	/
